PRMT1 inh: blocks human protein arginine methyltransferase 1; Q99873; recombinant PRMT1, activity-based probe fluorescence polarization; inhibition, % at 2.79 µM; actives 1.3% (n = 370,000); AID 652257;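 active means inhibition above about 21% made by adding two undisclosed values, limit read from the data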
MBD2 inh: MBD2-methylated oligo binding inhibition. Q9UBB5. TR-FRET, MBD2 binding to methylated oligonucleotide. inhibition, % at 4.4 µM. actives 0.31% (n = 370,000). AID 686964; in the data active means inhibition above about 13%
UHRF1 MBD2 ctr: human UHRF1 methylated DNA binding inhibitors; inhibition, % at 4.4 µM; UHRF1 binding to methylated oligo, TR-FRET; actives 0.75% (n = 370,000); in the data active means inhibition above about 21%;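 further: UHRF1 SRA domain binding a hemimethylated CpG hairpin DNA probe; 0% = median of test compound wells and 100% = reference inhibitor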
ABHD5-PLIN5 inh: ABHD5-PLIN5 protein interaction inhibition | Q00G26+Q8WTS1 | Split G. princeps luciferase complementation, luminescence, 4 h | inhibition, % at 4 µM | actives 0.78% (n = 360,000) | AID 602281;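 active means inhibition above the mean inhibition across every tested compound plus 3 SD, cut at about 22% in these data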;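 further: 0% = DMSO only wells and the 100% control is not disclosed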
Target sequence (Q00G26 whole entry, looked up): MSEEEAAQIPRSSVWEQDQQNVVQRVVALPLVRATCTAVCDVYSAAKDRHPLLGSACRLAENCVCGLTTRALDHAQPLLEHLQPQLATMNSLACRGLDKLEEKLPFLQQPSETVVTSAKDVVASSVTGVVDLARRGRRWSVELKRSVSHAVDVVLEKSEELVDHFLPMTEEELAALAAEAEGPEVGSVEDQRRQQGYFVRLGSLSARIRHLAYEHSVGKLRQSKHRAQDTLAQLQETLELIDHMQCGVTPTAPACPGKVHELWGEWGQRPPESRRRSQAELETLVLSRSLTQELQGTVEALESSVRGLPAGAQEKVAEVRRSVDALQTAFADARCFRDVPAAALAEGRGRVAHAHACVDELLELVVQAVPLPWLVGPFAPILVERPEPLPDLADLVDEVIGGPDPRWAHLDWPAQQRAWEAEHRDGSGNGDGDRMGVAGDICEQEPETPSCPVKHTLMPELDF
Target sequence (Q8WTS1 whole entry, looked up): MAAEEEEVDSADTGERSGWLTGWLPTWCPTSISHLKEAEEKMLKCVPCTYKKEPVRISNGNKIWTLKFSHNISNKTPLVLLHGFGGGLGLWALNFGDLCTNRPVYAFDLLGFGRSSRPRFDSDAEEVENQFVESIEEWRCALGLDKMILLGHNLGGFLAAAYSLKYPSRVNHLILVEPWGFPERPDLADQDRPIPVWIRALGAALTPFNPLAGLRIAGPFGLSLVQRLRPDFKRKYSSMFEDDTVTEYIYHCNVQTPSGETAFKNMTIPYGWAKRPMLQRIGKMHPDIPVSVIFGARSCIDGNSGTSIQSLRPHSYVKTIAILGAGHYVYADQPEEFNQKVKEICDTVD
LEDGF integ inh: blocks HIV-1 LEDGF/p75-dependent DNA integration. TR-FRET IN-LEDGF/p75 DNA integration, Eu/Cy5. inhibition, % at 3.7 µM. AID 743269. actives 0.64% (n = 370,000);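 active means inhibition above the screen-wide mean plus 3 SD, cut at about 13% in these data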;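 further: signal is the Cy5 over europium emission ratio at 671 and 618 nm; 0% = plate median of compound wells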
rCAG RNA binder: r(CAG) repeat RNA binding | TO-PRO-1 dye displacement fluorescence | AID 651821 | inhibition, % at 3 µM | actives 1.3% (n = 370,000);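 active means inhibition above the plate cutoff, the mean of all test compounds on that plate plus 3 SD, cut at about 35% in these data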;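 further: 0% = DMSO alone and 100% = 100 µM mitoxantrone as full dye displacement; higher means more dye released from RNA so lower well fluorescence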
rCAG binder conf: r(CAG) RNA repeat binding, confirmation. shares compounds with rCAG RNA binder. TO-PRO-1 dye displacement fluorescence. inhibition, % at 3 µM. actives 70% (n = 4,300). AID 652065;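 active means inhibition above a per-plate cutoff, the mean inhibition of sample wells plus 3 SD, cut at about 35% in these data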;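 further: loss of TO-PRO-1 fluorescence as compound displaces dye from 1x1 AA loop RNA; 0% = DMSO only wells and 100% = 100 µM mitoxantrone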
dCAG dye counter: DNA CAG dye complex inhibition counter-screen | shares compounds with rCAG RNA binder | actives 94% (n = 4,300) | AID 652068 | inhibition, % at 3 µM | d(CAG) DNA oligo TO-PRO-1 dye displacement, fluorescence;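 active means inhibition above its plate's cutoff, the mean test-well inhibition plus 3 SD, cut at about 4.8% in these data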;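 further: 0% = DNA dye mix with DMSO and 100% = 100 µM mitoxantrone; hits displace the dye from DNA and so lower well fluorescence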
DNA CAG DR: counter-screen for rCAG binders: inhibitors of DNA CAG TO-PRO-1 complex; shares compounds with rCAG RNA binder; DNA CAG/GTC duplex TO-PRO-1 dye displacement fluorescence; IC50, µM; actives 20% (n = 250); in the data active means IC50 below about 10 µM
* hit, by the source's call; i = inactive; . = no result shown. Shown are actives, neighbours in structure and some others; about 4.1% of the full set was active somewhere.

SMILES	PRMT1 inh	MBD2 inh	UHRF1 MBD2 ctr	ABHD5-PLIN5 inh	LEDGF integ inh	rCAG RNA binder	rCAG binder conf	dCAG dye counter	others
Brc1ccc2[nH]c3nc(SCCN4CCOCC4)nnc3c2c1	2	-1	7	9	-3	8	.	.
C[C@@H]1CN(S(=O)(=O)C(C)(C)C)[C@H](CCO)/C1=C\CCO	2	2	0	.	-1	2	.	.
CCCCNS(=O)(=O)CC1NCCc2ccccc21 (configuration not stated)	2	1	2	.	-2	3	.	.
CN1CCN(c2ccc(S(=O)(=O)N3CCOCC3)cc2NC(=O)CSCc2ccccc2)CC1	-4	-6	-2	4	-1	3	.	.
Cc1ccc(CSc2nnc(SCC(=O)N/N=C/c3ccc(C(=O)O)cc3)s2)cc1	5	-5	0	-2	-3	43*	41*	11*
COC(=O)[C@]12C[C@H](CC(=O)NCCCN3CCCC3=O)C(=O)N(Cc3ccc4c(c3)OCO4)C1=C[C@H](C(C)(C)C)O[C@@H]2C	-2	-3	-1	.	-2	-1	.	.
Cc1cc2c(c(=O)n1Cc1ccccn1)C(c1ccc3c(c1)OCO3)C(C#N)=C(N)O2 (configuration not stated)	1	0	-1	-2	-3	-2	.	.
COc1ccc(CCNC(=O)c2cc(S(=O)(=O)N3CCOCC3)ccc2N2CCCC2)cc1OC	2	4	2	5	0	-2	.	.
COCc1cn(-c2ccc3c(c2)[C@]2(CC(=O)N(C)C2c2ccccc2)C(=O)N3CC(C)C)nn1 (some centres not stated)	-1	1	2	.	3	-3	.	.
CN1CC=C(c2ccc(C(F)(F)F)cc2)N(c2ccc(Br)cc2)C1=O	-3	-6	4	.	4	0	.	.
N#CC(C#N)=NNc1ccc(S(=O)(=O)N2CCCCC2)cc1	3	1	1	18	3	46*	41*	15*
COc1ccc(-c2cc(C(=O)Nc3ccc(S(=O)(=O)Nc4ncccn4)cc3)c3ccccc3n2)cc1	-1	3	1	-2	-1	58*	56*	22*
CC1=Nc2ccccc2/C1=C\c1nc(-c2ccccc2)oc1O	-3	-2	-1	13	-2	60*	37*	17*
CCCCCCCCN1[C@@H](CC(=O)O)c2ccc(C(F)(F)F)cc2S1(=O)=O	2	0	-2	10	0	52*	29	4
CC(C)(C)c1nc(NC(=O)Nc2ccccc2)sc1Br	-4	-2	2	-17	0	36*	16	16*
N=C1/C(=C\c2ccc(OC(=O)c3ccco3)cc2)C(=O)N=C2SC(N3CCCCC3)=NN12	6	0	-5	1	0	40*	33	11*
O=C(CSCc1ccc(Cl)cc1)Nc1ccc(Br)cc1C(=O)O	3	3	-2	-6	10	44*	36*	8.7*
CC1(NC(=S)Nc2ccc3ccccc3c2)CCS(=O)(=O)C1 (configuration not stated)	3	-3	1	2	4	2	.	.
C=CCN(CC#CC1=CCCCC1)Cc1ccccc1	0	-10	0	.	6	-1	.	.
N#CCc1ccc(NC(=O)/C=C/c2ccc([N+](=O)[O-])o2)cc1	.	.	.	10	.	.	.	.
O=C(N/N=C/c1cc([N+](=O)[O-])ccc1O)NC12CC3CC(CC(C3)C1)C2	2	8	2	-5	3	63*	36*	9.5*
CCC(=O)NC(=S)Nc1ccc(-c2nc3ccc(C)cc3s2)cc1	3	-1	4	-1	2	-1	.	.
COC(=O)N1Cc2ccnnc2CC1c1ccccc1-c1ccc(OC)cc1 (configuration not stated)	5	-3	0	.	-3	3	.	.
O=C(O)CCS(=O)(=O)c1cc(Br)cc2c1N(C(=O)C1CC1)CC2	-8	1	-1	-2	2	2	.	.
O=C(O)c1cccc(NC(=O)c2cn(-c3ccccc3)nc2-c2ccc(F)cc2)c1	1	4	0	-6	-2	38*	25	5.5*
SMILES	PRMT1 inh	MBD2 inh	UHRF1 MBD2 ctr	ABHD5-PLIN5 inh	LEDGF integ inh	rCAG RNA binder	rCAG binder conf	dCAG dye counter	others
O=C(O)/C=C/c1cn(-c2ccccc2)nc1-c1cc2ccccc2o1	4	0	4	-3	0	67*	73*	26*	DNA CAG DR=i
O=C(Nc1ccc(C(=O)O)cc1)/C(=C\C=C\c1ccccc1)NC(=O)c1ccccc1Br	0	1	-1	1	-5	54*	35*	12*
O=C(N/N=C/c1cc([N+](=O)[O-])cc([N+](=O)[O-])c1O)C(O)(c1ccccc1)c1ccccc1	13	-4	-4	10	1	68*	71*	30*
O=C(O)c1ccccc1C(=O)N1N=C2/C(=C/c3cccc([N+](=O)[O-])c3)CCCC2C1c1cccc([N+](=O)[O-])c1 (configuration not stated)	-1	-6	-3	3	4	52*	73*	30*
CC(OC(=O)C1=Cc2ccccc2OC1)C(=O)NCC1CCCO1 (configuration not stated)	8	-6	-2	-12	1	71*	78*	44*
Cc1cc(C)c2oc(C(=O)Nc3ccc(S(=O)(=O)Nc4nccs4)cc3)cc(=O)c2c1	-2	-4	0	-2	1	68*	64*	29*
O=C(Nc1ccc(Cl)c(Cl)c1)Nc1nccs1	1	-1	2	-5	-2	62*	17	22*
CCOc1ccc(C2C(C(=O)c3ccc(C)o3)=C(O)C(=O)N2c2nc(C)c(C(=O)OC)s2)cc1 (configuration not stated)	4	-8	-1	-14	1	24	.	.
O=C1S/C(=C\c2cccs2)C(=O)N1c1ccc(O)cc1	2	1	-4	-5	0	6	.	.
COC(=O)c1c(C)[nH]c(C)c1-c1ccc(C)cc1	1	-1	0	-5	-1	43*	2	1
COC[C@H]1CCCN1c1ccc2c(c1)O[C@H](C)CCN(C1CC1)S2(=O)=O	6	2	-3	.	0	6	.	.
CCOc1cc(/C=C2/SC(=S)N(CC(=O)O)C2=O)ccc1OC(=O)c1cccs1	3	-3	1	-12	4	58*	71*	30*	DNA CAG DR=i

Source: PubChem
